# Tests used:
# Experiment in all cases: DAPPL (digital affinity profiling via proximity ligation, sequencing); 10 mM Tris-HCl pH 7.5, 50 mM NaCl, 1 mM DTT, 4% glycerol, room temperature, 30 min; GST-TFs on glutathione beads, 16-mer random dsDNA library, 0.1% formaldehyde crosslink after washing; high values mean tight binding
# FEV = target: T1, FEV (Homo sapiens, UniProt Q99581 1-238); conditions: protein: recombinant; tags: N-terminal GST; dsDNA, one strand shown
# T1 sequence: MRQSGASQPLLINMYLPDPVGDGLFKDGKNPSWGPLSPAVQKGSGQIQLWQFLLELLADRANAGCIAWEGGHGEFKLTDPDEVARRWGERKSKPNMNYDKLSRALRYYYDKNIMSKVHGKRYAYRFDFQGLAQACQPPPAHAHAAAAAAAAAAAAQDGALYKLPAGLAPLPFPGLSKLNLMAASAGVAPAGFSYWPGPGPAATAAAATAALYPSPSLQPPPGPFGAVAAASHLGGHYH
# How it was run: (§1)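 Human transcription factors carrying a GST fusion were produced in yeast, bound to glutathione beads, tagged with DNA barcodes and pooled together with a tag-only sample. Each pool was held with 200 nmole of a random double-stranded 16-mer DNA library in Tris/NaCl/DTT/glycerol buffer for 30 min at room temperature, then washed, crosslinked in 0.1% formaldehyde, proximity-ligated with BsaI/T4 ligase (1 h, 37 °C), PCR-amplified and sequenced on an Illumina NextSeq500. Binding signal is the read frequency of each hexamer for a given factor divided by its frequency in the tag-only sample.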
# ETV5 = ETV5 (Homo sapiens, UniProt P41161 1-510); conditions: protein: recombinant; tags: N-terminal GST; dsDNA, one strand shown
# Chain of ETV5 (P41161 whole entry): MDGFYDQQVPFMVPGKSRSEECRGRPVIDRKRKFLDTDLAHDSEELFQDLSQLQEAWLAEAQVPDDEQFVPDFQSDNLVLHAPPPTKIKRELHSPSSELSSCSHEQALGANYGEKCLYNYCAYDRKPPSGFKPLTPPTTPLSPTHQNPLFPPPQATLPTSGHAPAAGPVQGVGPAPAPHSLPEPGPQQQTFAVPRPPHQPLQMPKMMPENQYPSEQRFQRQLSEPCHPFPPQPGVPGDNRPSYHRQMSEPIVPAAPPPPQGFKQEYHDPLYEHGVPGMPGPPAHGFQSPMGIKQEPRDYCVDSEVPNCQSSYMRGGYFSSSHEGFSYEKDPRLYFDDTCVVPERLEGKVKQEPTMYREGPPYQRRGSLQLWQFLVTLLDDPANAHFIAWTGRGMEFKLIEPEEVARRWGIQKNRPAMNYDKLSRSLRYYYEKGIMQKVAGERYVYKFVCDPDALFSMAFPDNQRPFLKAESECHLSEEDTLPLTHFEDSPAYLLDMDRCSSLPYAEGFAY
# How it was run: as §1
# HSF1 = HSF1 (Homo sapiens, UniProt Q00613 1-529); conditions: protein: recombinant; tags: N-terminal GST; chain copies: 3; dsDNA, one strand shown
# Chain of HSF1 (Q00613 whole entry): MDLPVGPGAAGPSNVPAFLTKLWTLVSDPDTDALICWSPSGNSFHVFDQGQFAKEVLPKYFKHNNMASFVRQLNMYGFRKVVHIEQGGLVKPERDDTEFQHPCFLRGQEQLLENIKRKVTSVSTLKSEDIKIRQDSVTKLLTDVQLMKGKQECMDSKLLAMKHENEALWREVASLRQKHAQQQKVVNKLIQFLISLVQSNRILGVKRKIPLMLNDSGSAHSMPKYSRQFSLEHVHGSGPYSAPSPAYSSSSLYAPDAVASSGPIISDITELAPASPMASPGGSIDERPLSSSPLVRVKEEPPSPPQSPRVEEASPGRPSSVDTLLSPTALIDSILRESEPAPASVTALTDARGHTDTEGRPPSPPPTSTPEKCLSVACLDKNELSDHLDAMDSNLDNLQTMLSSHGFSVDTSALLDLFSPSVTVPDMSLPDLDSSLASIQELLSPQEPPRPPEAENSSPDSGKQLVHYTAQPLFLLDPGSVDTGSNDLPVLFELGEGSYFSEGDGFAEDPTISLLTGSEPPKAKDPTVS
# How it was run: as §1
# SPIC = target: T2, SPIC (Homo sapiens, UniProt Q8N5J4 1-248); conditions: protein: recombinant; tags: N-terminal GST; dsDNA, one strand shown
# T2 sequence: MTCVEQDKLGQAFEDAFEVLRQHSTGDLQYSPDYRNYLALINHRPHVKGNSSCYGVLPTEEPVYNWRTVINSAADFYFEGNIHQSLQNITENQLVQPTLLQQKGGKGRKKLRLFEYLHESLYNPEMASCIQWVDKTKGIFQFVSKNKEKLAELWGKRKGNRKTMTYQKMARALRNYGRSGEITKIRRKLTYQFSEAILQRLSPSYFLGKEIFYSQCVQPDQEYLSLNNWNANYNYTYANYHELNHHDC
# How it was run: as §1
# ELF4 = ELF4 (Homo sapiens, UniProt Q99607 1-663); conditions: protein: recombinant; tags: N-terminal GST; dsDNA, one strand shown
# Chain of ELF4 (Q99607 whole entry): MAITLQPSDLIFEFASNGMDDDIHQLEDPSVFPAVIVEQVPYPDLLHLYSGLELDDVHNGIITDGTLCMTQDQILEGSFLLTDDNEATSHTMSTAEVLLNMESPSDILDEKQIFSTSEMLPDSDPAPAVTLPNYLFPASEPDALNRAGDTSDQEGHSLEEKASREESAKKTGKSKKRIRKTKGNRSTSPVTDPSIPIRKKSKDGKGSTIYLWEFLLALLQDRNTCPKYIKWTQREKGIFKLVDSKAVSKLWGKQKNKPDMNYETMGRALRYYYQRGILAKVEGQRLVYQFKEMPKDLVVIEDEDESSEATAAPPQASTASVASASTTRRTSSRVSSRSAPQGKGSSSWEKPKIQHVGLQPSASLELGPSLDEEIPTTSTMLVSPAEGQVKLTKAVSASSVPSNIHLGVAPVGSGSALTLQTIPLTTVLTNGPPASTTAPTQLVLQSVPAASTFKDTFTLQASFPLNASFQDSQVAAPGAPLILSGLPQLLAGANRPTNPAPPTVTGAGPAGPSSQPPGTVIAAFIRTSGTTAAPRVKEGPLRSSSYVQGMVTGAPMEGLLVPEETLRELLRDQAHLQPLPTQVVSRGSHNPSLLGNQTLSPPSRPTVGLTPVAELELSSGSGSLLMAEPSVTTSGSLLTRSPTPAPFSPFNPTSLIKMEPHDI
# How it was run: as §1
# ELK4 = target: T3, ELK4 (Homo sapiens, UniProt P28324-2 1-405); conditions: protein: recombinant; tags: N-terminal GST; dsDNA, one strand shown
# T3 sequence: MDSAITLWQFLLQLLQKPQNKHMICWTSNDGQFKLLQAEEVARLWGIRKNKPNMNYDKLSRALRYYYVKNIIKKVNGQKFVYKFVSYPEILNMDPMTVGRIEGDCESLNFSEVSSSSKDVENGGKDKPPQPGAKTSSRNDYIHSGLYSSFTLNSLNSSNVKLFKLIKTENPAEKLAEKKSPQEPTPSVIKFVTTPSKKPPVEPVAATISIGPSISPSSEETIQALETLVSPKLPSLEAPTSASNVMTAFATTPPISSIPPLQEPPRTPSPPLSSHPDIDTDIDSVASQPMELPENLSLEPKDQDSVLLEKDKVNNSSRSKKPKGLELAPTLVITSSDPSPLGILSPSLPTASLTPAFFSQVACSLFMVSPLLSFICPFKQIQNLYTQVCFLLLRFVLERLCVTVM
# How it was run: as §1
# ETV2 = target: T4, ETV2 (Homo sapiens, UniProt O00321 1-342); conditions: protein: recombinant; tags: N-terminal GST; dsDNA, one strand shown
# T4 sequence: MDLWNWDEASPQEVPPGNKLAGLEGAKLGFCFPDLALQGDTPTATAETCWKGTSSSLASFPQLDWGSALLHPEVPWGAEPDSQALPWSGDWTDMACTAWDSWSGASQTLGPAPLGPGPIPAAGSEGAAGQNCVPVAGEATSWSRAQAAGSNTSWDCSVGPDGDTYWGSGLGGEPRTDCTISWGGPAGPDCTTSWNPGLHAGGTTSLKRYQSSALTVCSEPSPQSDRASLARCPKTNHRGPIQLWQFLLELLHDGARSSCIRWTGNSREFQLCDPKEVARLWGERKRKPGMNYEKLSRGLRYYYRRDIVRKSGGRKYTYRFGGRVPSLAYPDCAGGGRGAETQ
# How it was run: as §1
# ELF3 = target: T5, ELF3 (Homo sapiens, UniProt P78545 1-371); conditions: protein: recombinant; tags: N-terminal GST; dsDNA, one strand shown
# T5 sequence: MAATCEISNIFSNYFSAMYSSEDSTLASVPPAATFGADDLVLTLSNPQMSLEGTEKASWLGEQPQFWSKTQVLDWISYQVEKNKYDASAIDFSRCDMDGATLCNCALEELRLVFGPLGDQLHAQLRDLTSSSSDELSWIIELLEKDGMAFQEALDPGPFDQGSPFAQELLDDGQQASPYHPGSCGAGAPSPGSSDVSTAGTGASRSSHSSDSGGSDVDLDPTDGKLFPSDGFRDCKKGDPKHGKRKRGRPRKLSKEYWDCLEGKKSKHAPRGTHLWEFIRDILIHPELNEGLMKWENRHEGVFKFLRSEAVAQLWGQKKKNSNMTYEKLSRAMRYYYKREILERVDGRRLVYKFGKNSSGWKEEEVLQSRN
# How it was run: as §1
# CRX = CRX (Homo sapiens, UniProt O43186 1-299); conditions: protein: recombinant; tags: N-terminal GST; dsDNA, one strand shown
# Chain of CRX (O43186 whole entry): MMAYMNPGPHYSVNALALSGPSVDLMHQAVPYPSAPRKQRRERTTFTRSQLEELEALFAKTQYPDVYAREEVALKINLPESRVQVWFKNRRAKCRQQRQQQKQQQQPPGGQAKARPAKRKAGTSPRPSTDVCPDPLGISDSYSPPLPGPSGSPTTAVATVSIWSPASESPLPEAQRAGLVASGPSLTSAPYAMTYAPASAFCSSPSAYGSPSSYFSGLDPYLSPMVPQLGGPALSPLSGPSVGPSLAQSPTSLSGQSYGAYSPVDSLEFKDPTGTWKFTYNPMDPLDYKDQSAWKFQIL
# How it was run: as §1
# ETV1 = ETV1 (Homo sapiens, UniProt P50549 1-477); conditions: protein: recombinant; tags: N-terminal GST; dsDNA, one strand shown
# Chain of ETV1 (P50549 whole entry): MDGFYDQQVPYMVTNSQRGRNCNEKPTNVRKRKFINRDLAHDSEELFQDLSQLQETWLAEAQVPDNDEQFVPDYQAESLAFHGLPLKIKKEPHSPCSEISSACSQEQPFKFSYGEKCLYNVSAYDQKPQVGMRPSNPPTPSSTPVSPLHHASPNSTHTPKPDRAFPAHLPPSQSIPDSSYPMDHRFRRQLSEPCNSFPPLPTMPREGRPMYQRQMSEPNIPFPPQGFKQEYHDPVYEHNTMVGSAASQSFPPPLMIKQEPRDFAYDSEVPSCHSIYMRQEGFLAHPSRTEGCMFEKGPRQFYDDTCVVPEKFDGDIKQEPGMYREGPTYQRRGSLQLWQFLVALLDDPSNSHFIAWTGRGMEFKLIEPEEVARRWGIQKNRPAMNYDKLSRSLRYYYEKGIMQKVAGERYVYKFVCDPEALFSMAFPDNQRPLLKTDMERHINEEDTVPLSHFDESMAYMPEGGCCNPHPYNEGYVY
# How it was run: as §1
sequence,measurement,setting,value
CCGCAT,binding signal,FEV,"1.49 fold enrichment (6-mer frequency, TF over GST control)"
same,binding signal,ETV5,"1.65 fold enrichment (6-mer frequency, TF over GST control)"
same,binding signal,HSF1,"1.13 fold enrichment (6-mer frequency, TF over GST control)"
same,binding signal,SPIC,"1.53 fold enrichment (6-mer frequency, TF over GST control)"
same,binding signal,ELF4,"1.62 fold enrichment (6-mer frequency, TF over GST control)"
same,binding signal,ELK4,"1.31 fold enrichment (6-mer frequency, TF over GST control)"
same,binding signal,ETV2,"1.52 fold enrichment (6-mer frequency, TF over GST control)"
same,binding signal,ELF3,"1.95 fold enrichment (6-mer frequency, TF over GST control)"
same,binding signal,CRX,"1.19 fold enrichment (6-mer frequency, TF over GST control)"
same,binding signal,ETV1,"1.59 fold enrichment (6-mer frequency, TF over GST control)"

# Reference: PMC7862700, “An all-to-all approach to the identification of sequence-specific readers for epigenetic DNA modifications on cytosine”
